In the supplement of paper PMC7156485 one finds cell number and H1.0 immunofluorescence intensity data, which are given here for 23 compounds.

± gives the standard deviation of the averaged measurements.

Common to all, as to settings: concentration: 10 µM; 24 h
The test system of experiment [1] is HCC1569. Description: cell number relative to DMSO (% of DMSO); higher = more cells (less growth inhibition / toxicity). Put shortly:
(§1)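 After 24 h at 37 °C with compounds at 10 µM, in triplicate, HCC1569 and TDF cells were fixed with 3.7% formaldehyde. Immunostaining used a rabbit anti-H1.0 antibody and an AlexaFluor 647 secondary, with DAPI, and six fields per well were imaged at ×10. H1.0 nuclear intensity or cell number is presented as percent of the plate control, from the median of replicates, with HCC1569 values smoothed for positional effects.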

Experiment [2] concerns TDF. The experiment is described as above. The essentials: as §1
For experiment [3], the system named is TDF. Kind of experiment: H1.0 immunofluorescence intensity relative to DMSO (% of DMSO); higher = stronger H1.0 induction, active = 120 or more. Put shortly: as §1
Experiment [4] has as its system HCC1569. Description: H1.0 immunofluorescence intensity relative to DMSO (% of DMSO); higher = stronger H1.0 induction, active = 140 or more. Put shortly: as §1
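For H1.0 immunofluorescence intensity relative to DMSO in this document: TDF is a line of transformed human dermal fibroblasts of mesenchymal origin.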
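For cell number relative to DMSO in this document: TDF denotes transformed human dermal fibroblasts of mesenchymal origin.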

`CC(=O)OCC1OC([S-])C(OC(C)=O)C(OC(C)=O)C1OC(C)=O.CCP(CC)CC.[Au+]` (configuration not stated) [Auranofin]: the cell number with HCC1569 [1] turned out to be 38; with TDF [2], 15.4. In addition, the H1.0 immunofluorescence intensity in the experiment with TDF [3] was 155 (active); in the experiment on HCC1569 [4], 146 (active).
The corresponding values for `CC(C)CN(C)c1nc(N)c(C(=O)N=C(N)N)nc1Cl` [5-(N-Methyl-N-isobutyl)amiloride] are 100, 92.3, 106 (inactive) and 101 (inactive).
With `Nc1ccc(S(=O)(=O)Nc2ccnn2-c2ccccc2)cc1` [Sulfaphenazole], the cell number stood at 107 with HCC1569 [1] and 113 with TDF [2]. Moreover, the H1.0 immunofluorescence intensity with TDF [3] was 89.8 (inactive); with HCC1569 [4] it was 106 (inactive).
The corresponding values for `CC(N)(Cc1ccc(O)cc1)C(=O)O` (racemic) [DL-alpha-Methyl-p-tyrosine] are 103, 117, 114 (inactive) and 106 (inactive).
For `C[C@H]1C[C@H]2[C@@H]3CCC4=CC(=O)C=C[C@]4(C)[C@@]3(F)[C@@H](O)C[C@]2(C)[C@@]1(O)C(=O)COP(=O)([O-])[O-].[Na+].[Na+]` the same measures were 97.2, 106, 83.8 (inactive) and 111 (inactive).
For `COc1cc(O)c2c(=O)c(O)c(-c3ccc(O)c(O)c3)oc2c1` [Rhamnetine] the same measures were 91.7, 89.5, 93 (inactive) and 130 (inactive).
Take `O=C(C=CC=Cc1ccc2c(c1)OCO2)N1CCCCC1` [Piperine]: the cell number amounted to 100 with HCC1569 [1] and 97 in the experiment on TDF [2]. Besides, the H1.0 immunofluorescence intensity in the experiment with TDF [3] was 96.8 (inactive); with HCC1569 [4], 104 (inactive).
The corresponding values for `O=c1oc2ccccc2c(O)c1Cc1c(O)c2ccccc2oc1=O` [Dicoumarol] are 99.6, 94.5, 99 (inactive) and 98.4 (inactive).
Turning to `CC12CCC3c4ccc(O)cc4CC(CCCCCCCCCS(=O)CCCC(F)(F)C(F)(F)F)C3C1CCC2O` (configuration not stated) [Fulvestrant], the cell number in the experiment with HCC1569 [1] was determined as 94.7; in the experiment on TDF [2], 94.3. Besides, the H1.0 immunofluorescence intensity is 104 (inactive) in the experiment with TDF [3] and 110 (inactive) with HCC1569 [4].
On to `CCCn1c(=O)c2[nH]c(C3CCCC3)nc2n(CCC)c1=O` [8-Cyclopentyl-1,3-dipropylxanthine], for which the cell number was determined as 101 with HCC1569 [1] and 92.5 in the experiment on TDF [2]. The values for the H1.0 immunofluorescence intensity in the experiment with TDF [3] and in the experiment with HCC1569 [4] were 99.5 (inactive) and 93.7 (inactive), respectively.
On to `Cn1cc(-c2ccc3nnc(C(F)(F)c4ccc5ncccc5c4)n3n2)cn1`, for which the cell number in the experiment with HCC1569 [1] is 102; in the experiment on TDF [2], 96. Also, the H1.0 immunofluorescence intensity with TDF [3] is 96.1 (inactive); in the experiment on HCC1569 [4] it was 101 (inactive).
The corresponding values for `CC(C=CC1=C(C)CCCC1(C)C)=CC=CC(C)=CC(=O)O` [9-cis Retinoic acid] are 105 ± 4.8, 106 ± 5.2, 87.8 (inactive) and 116 (inactive).
For `CC(OC(=O)c1ccc(F)cc1F)C(=O)N(C)C1CCS(=O)(=O)C1` (configuration not stated) [Cdk2/9 Inhibitor] the same measures were 48.9, 29.1, 110 (inactive) and 139 (inactive).
As to `COc1ccccc1N1CCN(CCCNc2c(C)c(=O)n(C)c(=O)n2C)CC1` [Urapidil, 5-Methyl-], the results for the cell number in the experiment on HCC1569 [1] and in the experiment with TDF [2] were 105 and 121, respectively. For the same compound, the H1.0 immunofluorescence intensity with TDF [3] is 96.7 (inactive); in the experiment with HCC1569 [4], 108 (inactive).
The corresponding values for `CCCCCCCCCCCCCCSCC(=O)O` [Tetradecylthioacetic acid] are 104, 107, 85.8 (inactive) and 102 (inactive).
For `O=C(C=Cc1ccc(O)c(O)c1)OC(Cc1ccc(O)c(O)c1)C(=O)O` (configuration not stated) [Rosmarinic acid] the same measures were 104 ± 2.8, 101 ± 6.3, 97.7 (inactive) and 98.7 (inactive).
Regarding `Cn1cc(C=C2C(=O)Nc3ccc(S(N)(=O)=O)cc32)c2ccccc21` [Syk Inhibitor], the cell number turned out to be 84.1 with HCC1569 [1] and 95.3 with TDF [2]. In addition, the H1.0 immunofluorescence intensity in the experiment on TDF [3] is 82.7 (inactive); in the experiment with HCC1569 [4], 132 (inactive).
For the compound `CCCC(C(=O)OCCN(CC)CC)(c1ccccc1)c1ccccc1.Cl` [SKF-525A hydrochloride], the cell number in the experiment on HCC1569 [1] came out at 94; in the experiment with TDF [2] it was 100. Also, the values for the H1.0 immunofluorescence intensity in the experiment on TDF [3] and in the experiment on HCC1569 [4] were 88.8 (inactive) and 102 (inactive), respectively.
The corresponding values for `CCCCC=CCCCCCCCCC(=O)O` [10(E)-Pentadecenoic acid] are 103, 95.8, 110 (inactive) and 101 (inactive).
For `Nc1nc(=O)c2ncn(COCCO)c2[nH]1` [Acyclovir] the same measures were 98.8, 104, 90.2 (inactive) and 85.5 (inactive).
The corresponding values for `CCCOC(=O)c1cc(O)c(O)c(O)c1` [N-Propyl gallate] are 89, 91, 100 (inactive) and 107 (inactive).
For the compound `Cl.O=C(OCCN1CCOCC1)C1(c2ccccc2)CCCCC1`, the cell number with HCC1569 [1] came out at 99.8; in the experiment with TDF [2], 111. The values for the H1.0 immunofluorescence intensity in the experiment on TDF [3] and with HCC1569 [4] were 90.5 (inactive) and 94 (inactive), respectively.
As to `CC(=O)ONC1=c2ccccc2=NC1=C1C(=O)Nc2cc(Br)ccc21`, the results for the cell number in the experiment with HCC1569 [1] and in the experiment with TDF [2] were 55.8 and 51.1, respectively. In addition, the H1.0 immunofluorescence intensity in the experiment with TDF [3] is 116 (inactive); in the experiment on HCC1569 [4], 188 (active).
